High-throughput results (PubChem)
HPGD block: inhibitors of human 15-hydroxyprostaglandin dehydrogenase (HPGD) | P15428 | purified HPGD, NADH fluorescence kinetic, PGE2 substrate | Potency, µM, inactives show top-dose activity change, negative = inhibition, actives largely listed as inhibitors | actives 4.3% (n = 150,000); active = well fitted inhibition curve with a large enough effect, not every such curve was filed as active; inconclusive = small, poorly fitted or top-dose-only effect, or another doubt; inactive = no such curve, though single readings can be large or run the other way
Target sequence (P15428 whole entry, looked up): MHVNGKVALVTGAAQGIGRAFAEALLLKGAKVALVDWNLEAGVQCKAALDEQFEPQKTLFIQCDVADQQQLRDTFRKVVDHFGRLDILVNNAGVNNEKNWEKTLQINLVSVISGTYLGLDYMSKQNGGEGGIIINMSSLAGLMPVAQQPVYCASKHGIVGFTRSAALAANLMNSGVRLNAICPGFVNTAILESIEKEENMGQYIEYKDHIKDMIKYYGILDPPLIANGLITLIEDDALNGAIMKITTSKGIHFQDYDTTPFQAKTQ
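20 nM HPGD preincubated 15 min at room temperature with compound in 50 mM Tris-HCl pH 8, 0.01% Tween 20. Started with 1 mM NAD+ and 30 uM prostaglandin E2; NADH fluorescence (360/450 nm) read 5 times over 30-s intervals, last minus first.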
KinaseGlo FLuc: blocks Kinase-Glo luciferase, a counter-screen artifact; Q27757; Kinase-Glo luciferase, ATP luminescence, 8 min; Potency, µM (highest dose often 38.3 µM), for inactives: top-dose activity change, negative = inhibition, most hits filed as inhibitors; actives 0.28% (n = 200,000); AID 1379; also: nearly all actives have a fitted effect of over 60% in size
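Kinase-Glo luciferase light output from ATP and luciferin was measured with 10 uM ATP, within the enzyme's linear range. Buffer: 50 mM imidazole pH 7.2, 50 mM KCl, 7 mM MgCl2, 0.01% Tween 20, 0.05% BSA; luminescence read after 8 min at ambient temperature.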
LMNA splice mod: changes lamin A minigene splicing in HeLa cells | Potency, µM (series often up to 46.1 µM), without a hit: at the highest dose ratio change, negative = inhibition, usual class: inhibitors | HeLa LMNA splicing GFP/RFP minigene ratio, 48 h | actives 0.01% (n = 200,000) | AID 1487; active = well fitted inhibition curve with a large enough effect in the signal ratio, with a control signal flat, not every such curve was filed as active; inconclusive = small, poorly fitted or top-dose-only effect, or effect the other way, or a change in a side signal; the % refers to the signal ratio
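Read-out is the ratio of GFP to DsRed2 object intensity, acquired by 488 nm laser-scanning cytometry on HeLa lamin A-EGFP minigene reporter cells. Compound incubation 48 hrs at 37 °C in Opti-MEM with 2% FBS; DMSO 0.5% final.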
ALDH1A1 block: ALDH1A1 (human) enzyme inhibition; Purified ALDH1A1, NADH fluorescence, propionaldehyde substrate; Potency, µM (titrated, usually from 75.3 µM), for the others: at the top dose activity, negative = inhibition, hits mostly inhibitors; actives 7.3% (n = 220,000); active = well fitted inhibition curve with a large enough effect, not every such curve was filed as active; inconclusive = small, poorly fitted or top-dose-only effect, or another doubt; inactive = no such curve, though single readings can be large or run the other way;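 also: plate controls were no enzyme wells and a reference inhibitor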
IMPase Li inh: membrane-permeable IMPase blocker, potentiated with lithium; CHO-M1 cells, IP1 TR-FRET (IP-One), carbachol + lithium; Potency, µM (series often up to 59.4 µM), for inactives: top-dose activity, negative = IMPase inhibition, most hits filed as inhibitors; actives 0.35% (n = 210,000); AID 1457;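 also: IP1 builds up when IMPase is blocked and the TR-FRET signal falls; plate controls were basal vehicle for no effect and high inhibitor control for full effect; nearly all actives have a fitted effect of over 50% in size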
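Readout is a homogeneous TR-FRET IP1 immunoassay (Ex 320, Em 665 and 620), where raised cytosolic IP1 lowers signal. Cells were CHO-M1 treated 30 min at 37C with test compounds plus a little lithium; AC50 values came from Hill-equation fitting.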
An asterisk follows results filed as active; ? = inconclusive; · = not tested or not shown; [ ] = remark or other dose. Only some compounds are listed: those with a hit (about 9% of all), similar ones and a draw of the others. Unless noted, calls follow the shape of the dose curve; as a rule, active = well fitted curve in the direction sought with a large enough effect; inconclusive = small, poorly fitted or top-dose-only effect, or another doubt; inactive = no such curve, though single readings can be large; an effect the other way counts as inactive or inconclusive. Unless noted, % is scaled to controls: 0 for no effect and ±100 for the full control effect; potency is read from the fitted curve at half-maximal effect.

SMILES	HPGD block	KinaseGlo FLuc	LMNA splice mod	ALDH1A1 block	IMPase Li inh
COc1ccccc1CC(NC(C)=O)C(=O)NC1CCN(c2nnnn2-c2ccccc2)CC1 (centres undefined)	-11.8%	-0.1%	-4.4%	5.62µM*	17.5%[38.3 µM]
O=c1c2ccccc2cnn1CCOc1ccccc1	-14.5%	8.91µM*	2.6%	-10.5%	9.2%
COc1ccc(Oc2ccc(C(F)(F)F)cc2N)cc1	·	·	·	1.9%	·
COc1ccc(-c2cc(C(=O)Nc3sc4c(c3C#N)CCCC4)c3ccccc3n2)cc1	?	-5.0%	?	?	-4.9%
O=C(NCCCCc1ccccc1)C12CN(Cc3ccccc3)CC1C(c1ccc([N+](=O)[O-])cc1)=NO2 (centres undefined)	-18.4%	2.3%	-16.1%	11.2µM*	9.7%
Cc1cccc(CNc2nc(-c3ccccc3CN(C)C)nc3ccccc23)c1	-6.0%	0.1%	?	-3.3%	2.0%
COc1cccc(C(=O)NCC2CCCO2)c1 (centres undefined)	8.91µM*	-3.0%	-6.2%	1.0%	1.4%
Fc1ccc(-c2ccnc(=S)[nH]2)cc1	17.8µM*	4.1%	-12.1%	?	-8.8%
CC(=O)c1cccc(NC(=S)NC(=O)c2cccc(C)c2)c1	22.4µM*	-2.8%	?	?	6.7%
CCCCCCC(=O)Nc1nc(C)c(-c2csc(Nc3ccccc3OC)n2)s1	?	-1.4%	6.6%	?	28.5%[38.3 µM]
CC1(C)Cc2nc3sc4c(=O)n(CC(=O)NCc5ccco5)cnc4c3cc2CO1	?	1.5%	-17.6%	22.4µM*	-3.6%[38.3 µM]
Cc1nnc(SC(C)C(=O)N2CCc3ccccc32)s1 (centres undefined)	-4.8%	-1.6%	2.5%	6.0%	-1.2%[38.3 µM]
NC(N)=Nc1nc(CSCC/C(N)=N\S(N)(=O)=O)cs1	-7.6%	-2.0%	·	-3.3%	4.7%
CCOc1cc2c3c(c1)C(C)=CC(C)(C)N3C(=O)C2=O	·	-5.2%	-18.6%[46 µM]	?	2.4%
Cn1nccc1C(=O)Nc1ccc2c(c1)OCCO2	·	12.6µM*	14.9%[46 µM]	-7.7%	0.3%
c1ccc(-c2csc3ncnc(NCCN4CCOCC4)c23)cc1	-12.8%	-0.4%	?	-16.4%	23.6%[38.3 µM]
COc1cc2[nH]c(=S)nc(NCCCOC(C)C)c2cc1OC	17.8µM*	0.0%	12.2%	?	-8.8%[38.3 µM]
NC(=O)C1CCN(C(=O)c2cc3n(n2)C(C(F)(F)F)CC(c2ccco2)N3)CC1 (centres undefined)	-11.3%	-0.7%	-6.3%	11.9µM*	29.6%[38.3 µM]
Cn1cccc1CC(=O)NNC(=S)NC(=O)c1ccccc1Br	·	-0.6%	?	-5.5%	1.3%
O=C(CNC(=O)/C=C/c1ccccc1)N=Nc1c(O)n(Cc2ccccc2)c2ccccc12	-11.6%	6.0%	-7.0%	3.55µM*	14.8%
Cc1sc(N/N=C/c2cccnc2)nc1-c1ccc(Cl)cc1	-25.6%	1.4%	-9.3%	-1.7%	7.9%
CCn1c2ccccc2c2cc(N)ccc21	?	-7.0%	1.1%	?	-0.9%[38.3 µM]
COc1ccccc1N1CCN(S(=O)(=O)CCNC(=O)C(c2ccccc2)c2ccccc2)CC1	·	·	-11.8%[46 µM]	·	·
CNC(=S)Nc1sc2c(c1C(=O)OC)CCC2	·	1.8%	·	?	12.4%
CCOC(=O)c1cn(CC)c2ccc(S(=O)(=O)N3CCC(C)CC3)cc2c1=O	15.8µM*	1.2%	2.0%	-12.1%	4.4%[38.3 µM]
SMILES	HPGD block	KinaseGlo FLuc	LMNA splice mod	ALDH1A1 block	IMPase Li inh
CCOc1ccc(C2C(C#N)=C(N)Oc3cc(C)oc(=O)c32)cc1 (centres undefined)	·	-5.2%	0.5%[46 µM]	8.91µM*	-1.9%
COc1cc(N2CCCC2)c(OC)cc1/C=c1/sc2nc3ccccc3n2c1=O	-0.3%	-14.0%	6.2%	15.8µM*	1.5%[38.3 µM]
CCc1ccc(C(=O)CSc2nc3cc(S(=O)(=O)N4CCOCC4)ccc3n2CC)cc1	-23.4%	3.9%	?	28.2µM*	23.3%
Cc1c(-c2ccc(Cl)cc2)c(=O)oc2ccc(OC(=O)N3CCOCC3)cc12	·	·	-8.7%[46 µM]	·	·
NC1=CC(=O)c2cccc3cccc1c23	-14.5%	-6.1%	15.1%	1µM*	12.6µM*
CC(NC(=O)COC(=O)Cc1ccsc1)c1ccccc1 (centres undefined)	-12.7%	2.0%	?	7.2%	-1.1%
CCOc1ccc(NC(=O)C2CCC(N3C(=O)C4CC=CCC4C3=O)CC2)cc1 (centres undefined)	-18.8%	-0.7%	?	3.98µM*	15.5%[38.3 µM]
